Measurements published in PubChem BioAssay (Tox21).
Results filed as inconclusive are left out. Activity calls are given as the source filed them. Unless noted, calls come from the whole dose curve; as a rule, active = well fitted curve in the direction sought with a large enough effect in the repeat runs; inconclusive = weak or mixed curves; inactive = no such curve, though single readings can be large; an effect the other way counts as inactive or inconclusive. Positions of bridges follow the written chain, without caps; N, C: chain ends. Non-standard residues stand in square brackets, D forms with d. Residues, ends and D or L forms follow the SMILES beside them. hArg = N=C(N)NCCCC[C@H](N)C(=O)O; Mpa = O=C(O)CCS

Legend:
[1] = qHTS RealTime-Glo MT Cell Viability Assay in HepG2 cells - 32 hour (AID 1224877); note: nearly all actives have a fitted effect of over 55% in size
Outline: (§1)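 HepG2 cells (600/well) were dispensed with RealTime-Glo reagents, incubated 5 h at 37 °C, then treated with compounds in DMSO for up to 40 h. Nonlytic NanoLuc luminescence reflecting viable cells was read at each stated time point.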

[2] = A CellTox Green Cytotoxicity Assay to monitor cytotoxicity in HepG2 cells - 24 hour (AID 1224878); note: nearly all actives have a fitted effect of over 45% in size; note: potency is the fitted concentration of half-maximal effect
Outline: (§2)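 Read-out is fluorescence of a cyanine dye excluded from live cells that stains DNA of dead HepG2 cells, with signal proportional to cytotoxicity. Plates were read at 0, 8, 16, 24, 32 and 40 h after compound addition.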

[3] = qHTS RealTime-Glo MT Cell Viability Assay in HEK293 cells - 0 hour (AID 1224880); note: top concentration of the series differs between compounds; nearly all actives have a fitted effect of over 45% in size
Outline: (§3)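 Cells were seeded together with NanoLuc luciferase and a prosubstrate that viable cells reduce to a luciferase substrate. After a 5 h incubation at 37 C/5% CO2, compounds were added and luminescence was measured repeatedly during 40 h of treatment.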

[4] = A CellTox Green Cytotoxicity Assay to monitor cytotoxicity in HEK293 cells - 32 hour (AID 1224881); note: nearly all actives have a fitted effect of over 40% in size; note: potency is the fitted concentration of half-maximal effect
Outline: (§4)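 Nonlytic real-time cytotoxicity: HEK293 + CellTox Green reagent plated, 5 h preincubation, pintool compound addition (23 nL in DMSO), 37 C for 40 h, fluorescence measured at successive time points.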

[5] = A CellTox Green Cytotoxicity Assay to monitor cytotoxicity in HepG2 cells - 0 hour (AID 1224882); note: nearly all actives have a fitted effect of over 35% in size
Outline: as §2

[6] = A CellTox Green Cytotoxicity Assay to monitor cytotoxicity in HepG2 cells - 32 hour (AID 1224883); note: nearly all actives have a fitted effect of over 50% in size; note: potency is the fitted concentration of half-maximal effect
Outline: as §2

[7] = A CellTox Green Cytotoxicity Assay to monitor cytotoxicity in HEK293 cells - 8 hour (AID 1224884); note: nearly all actives have a fitted effect of over 35% in size
Outline: as §4

[8] = qHTS RealTime-Glo MT Cell Viability Assay in HepG2 cells - 16 hour (AID 1224885); note: nearly all actives have a fitted effect of over 50% in size
Outline: as §1

[9] = qHTS RealTime-Glo MT Cell Viability Assay in HEK293 cells - 24 hour (AID 1224886); note: top concentration of the series differs between compounds; nearly all actives have a fitted effect of over 50% in size
Outline: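 HEK293 cells seeded with NanoLuc/prosubstrate reagent, rested 5 h at 37 C, then dosed and kept at 37 C up to 40 h. Nonlytic real-time luminescence from viable cells read at 0, 8, 16, 24, 32 and 40 h.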

[10] = qHTS RealTime-Glo MT Cell Viability Assay in HEK293 cells - 8 hour (AID 1224887); note: top concentration of the series differs between compounds; nearly all actives have a fitted effect of over 50% in size
Outline: as §3

[11] = A CellTox Green Cytotoxicity Assay to monitor cytotoxicity in HEK293 cells - 16 hour (AID 1224888); note: nearly all actives have a fitted effect of over 35% in size
Outline: as §4

[12] = qHTS RealTime-Glo MT Cell Viability Assay in HepG2 cells - 0 hour (AID 1224889); note: nearly all actives have a fitted effect of over 50% in size
Outline: as §1

[13] = A CellTox Green Cytotoxicity Assay to monitor cytotoxicity in HepG2 cells - 8 hour (AID 1224890); note: nearly all actives have a fitted effect of over 45% in size; note: potency is the fitted concentration of half-maximal effect
Outline: as §2

[14] = qHTS assay to identify small molecule antagonists of the estrogen receptor alpha (ER-alpha) signaling pathway using the BG1 cell line in the presence of 0.1 nM 17-beta-estradiol - cell viability counter screen (AID 1259241); note: nearly all actives have a fitted effect of over 40% in size
Outline: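 Estradiol-stimulated (0.1 nM) VM7Luc4E2 cells exposed to compounds 22 hr; viability measured by fluorescence of cleaved CellTiter-Fluor substrate after 30 min.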

[15] = qHTS assay to identify small molecule antagonists of the androgen receptor (AR) signaling pathway using the MDA cell line in the presence of 0.5 nM R1881 - cell viability counter screen (AID 1259242); note: nearly all actives have a fitted effect of over 45% in size
Outline: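 Counter screen for cytotoxicity run in the same wells as the AR antagonist reporter screen: MDA-kb2 cells were treated 16 hr with test compounds and 0.5 nM R1881, then live-cell protease activity was measured by fluorescence.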

[16] = qHTS assay to identify small molecule phospholipidosis (PLD) inducers (AID 1259344; active = well fitted curve in the direction sought with a large enough effect; an effect the other way counts as inactive or inconclusive)
Outline: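 HepG2 cells on collagen I, attached 4 h at 37 C, were co-treated with compound and LipidTOX Red dye for 24 h at 37 C, then fixed with paraformaldehyde plus Hoechst 33342 and imaged by high-content microscopy for phospholipid accumulation.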

[17] = molecular target: Estrogen receptor (Homo sapiens) (UniProt P03372); assay: qHTS assay to identify small molecule antagonists of the estrogen receptor alpha (ER-alpha) signaling pathway using the BG1 cell line in the presence of 0.1 nM 17-beta-estradiol (AID 1259244); note: nearly all actives have a fitted effect of over 50% in size
Sequence of Estrogen receptor (Homo sapiens) (P03372 whole entry, looked up): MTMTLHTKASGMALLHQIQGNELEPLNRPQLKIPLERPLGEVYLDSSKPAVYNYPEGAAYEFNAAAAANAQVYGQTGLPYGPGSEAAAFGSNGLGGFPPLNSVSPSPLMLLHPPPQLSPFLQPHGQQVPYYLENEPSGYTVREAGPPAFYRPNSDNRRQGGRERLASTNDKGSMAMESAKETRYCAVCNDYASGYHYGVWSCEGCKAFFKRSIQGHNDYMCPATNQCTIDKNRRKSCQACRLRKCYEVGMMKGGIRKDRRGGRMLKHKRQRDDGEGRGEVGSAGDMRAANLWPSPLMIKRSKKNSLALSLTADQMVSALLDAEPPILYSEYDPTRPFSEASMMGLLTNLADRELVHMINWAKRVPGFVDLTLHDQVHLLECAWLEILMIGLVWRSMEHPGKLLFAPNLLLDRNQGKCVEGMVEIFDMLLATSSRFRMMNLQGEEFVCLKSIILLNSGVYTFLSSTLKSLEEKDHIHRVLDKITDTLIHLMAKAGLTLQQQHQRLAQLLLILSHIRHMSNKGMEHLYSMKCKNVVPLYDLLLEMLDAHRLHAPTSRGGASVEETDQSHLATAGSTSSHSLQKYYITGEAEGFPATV
Outline: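 Cells: VM7Luc4E2, endogenous ER-alpha, 4x ERE-luc stable. Pre-culture 5 d, phenol red-free, charcoal-stripped FBS. Plated 24 h, compound + E2 0.1 nM final, 22 h 37C/5% CO2. Readout ONE-Glo luminescence.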

[18] = qHTS assay to identify small molecule HDAC inhibitors (AID 1259364)
Outline: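 Luminescence from a cell-permeant luminogenic class I/II HDAC substrate reports endogenous deacetylase activity in intact HCT-116 cells treated with compounds for 2 h.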

[19] = A CellTox Green Cytotoxicity Assay to monitor cytotoxicity in HepG2 cells - 40 hour (AID 1224879); note: nearly all actives have a fitted effect of over 40% in size
Outline: as §2

[20] = molecular target: Androgen receptor (Homo sapiens) (UniProt P10275); assay: qHTS assay to identify small molecule antagonists of the androgen receptor (AR) signaling pathway using the MDA cell line in the presence of 0.5 nM R1881 (AID 1259243); note: nearly all actives have a fitted effect of over 50% in size
Sequence of Androgen receptor (Homo sapiens) (P10275 whole entry, looked up): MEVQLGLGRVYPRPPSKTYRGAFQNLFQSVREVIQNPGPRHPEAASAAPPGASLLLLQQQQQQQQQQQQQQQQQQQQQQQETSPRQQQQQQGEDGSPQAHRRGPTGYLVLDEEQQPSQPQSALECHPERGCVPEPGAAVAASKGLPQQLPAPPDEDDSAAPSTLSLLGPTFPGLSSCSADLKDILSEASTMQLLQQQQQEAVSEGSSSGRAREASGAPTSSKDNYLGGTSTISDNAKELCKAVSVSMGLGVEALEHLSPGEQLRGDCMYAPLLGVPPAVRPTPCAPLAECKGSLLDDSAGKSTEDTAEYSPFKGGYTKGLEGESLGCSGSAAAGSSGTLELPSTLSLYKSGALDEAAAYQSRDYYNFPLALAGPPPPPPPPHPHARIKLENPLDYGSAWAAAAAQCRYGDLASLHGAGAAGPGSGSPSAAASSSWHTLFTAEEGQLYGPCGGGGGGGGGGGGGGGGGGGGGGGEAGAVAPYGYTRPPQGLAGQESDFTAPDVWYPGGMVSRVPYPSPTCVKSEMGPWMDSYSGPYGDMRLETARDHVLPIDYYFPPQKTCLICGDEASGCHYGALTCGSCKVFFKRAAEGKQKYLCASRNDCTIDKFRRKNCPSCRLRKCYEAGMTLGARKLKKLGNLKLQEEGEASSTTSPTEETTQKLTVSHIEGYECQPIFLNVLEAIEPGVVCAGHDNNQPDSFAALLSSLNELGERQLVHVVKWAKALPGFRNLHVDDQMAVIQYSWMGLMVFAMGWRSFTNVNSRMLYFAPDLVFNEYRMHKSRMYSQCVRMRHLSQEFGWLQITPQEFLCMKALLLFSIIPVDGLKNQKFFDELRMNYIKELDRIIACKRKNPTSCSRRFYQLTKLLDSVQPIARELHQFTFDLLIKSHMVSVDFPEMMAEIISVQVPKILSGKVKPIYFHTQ
Outline: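 Luciferase luminescence is the read-out: compounds are tested for suppressing 0.5 nM R1881-driven MMTV reporter activity in MDA-kb2 cells after 16 hr at 37C.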
% is set by controls: 0 for no effect and ±100 for the full control effect.

N[C@@H](Cc1ccc(O)cc1)C(=O)O
inactive: activity change, negative = cytotoxic [1] -0.0666% [at 6.97 µM] | cytotoxicity [2] -12.9% [at 6.97 µM] | activity change, negative = cytotoxicity [3] 4.85% [at 6.97 µM] | cytotoxicity increase [4] 4.36% [at 6.97 µM] | cytotoxicity [5] 1.32% [at 6.97 µM] | cytotoxicity increase [6] -9.11% [at 6.97 µM] | cytotoxicity increase [7] -1.4% [at 6.97 µM] | activity change, negative = cytotoxic [8] 0.618% [at 6.97 µM] | activity change, negative = cytotoxicity [9] -0.381% [at 6.97 µM] | activity change, negative = cytotoxicity [10] 10.4% [at 6.97 µM] | activity change [11] 0.851% [at 6.97 µM, hits give high values] | activity change, negative = cytotoxicity [12] -4.17% [at 6.97 µM] | cytotoxicity increase [13] -2.53% [at 6.97 µM] | activity change, negative = cytotoxicity [14] -0.913% [at 8.39 µM] | viability change, negative = cytotoxic [15] 0.626% [at 8.39 µM] | outcome [16]

CC1(C)[C@H]2CC[C@](C)(C2)[C@H]1O
inactive: outcome [1] | Potency [2] | Potency [3] | Potency [4] | Potency [5] | Potency [6] | Potency [7] | outcome [8] | Potency [9] | Potency [10] | Potency [11] | Potency [12] | Potency [13] | outcome [14] | outcome [15] | outcome [17] | Potency [18]

CCC/C=C(\C=O)CC
inactive: outcome [1] | Potency [2] | Potency [3] | Potency [4] | Potency [5] | Potency [6] | Potency [7] | outcome [8] | Potency [9] | Potency [10] | Potency [11] | Potency [12] | Potency [13] | outcome [14] | outcome [15] | outcome [17]

CC(=O)C1C(=O)C=C(C)OC1=O (stereo not given)
inactive: outcome [1] | Potency [19] | Potency [3] | Potency [4] | Potency [5] | Potency [6] | Potency [7] | outcome [8] | Potency [9] | Potency [10] | Potency [11] | Potency [12] | Potency [13] | outcome [14] | outcome [15] | outcome [17] | Potency [18]

O=Cc1cc2ccccc2o1
inactive: outcome [1] | Potency [2] | Potency [3] | Potency [4] | Potency [5] | Potency [6] | outcome [8] | Potency [9] | Potency [10] | Potency [11] | Potency [12] | Potency [13] | outcome [14] | outcome [15]

O=C=NCC1CCCC(CN=C=O)C1 (stereo not given)
inactive: outcome [1] | Potency [2] | Potency [3] | Potency [4] | Potency [5] | Potency [7] | outcome [8] | Potency [9] | Potency [10] | Potency [11] | Potency [12] | Potency [13] | outcome [14] | outcome [15] | outcome [17] | Potency [18]

Nc1nc(-c2ccccc2)c(Br)c(=O)[nH]1
inactive: outcome [1] | Potency [19] | Potency [3] | Potency [4] | Potency [5] | Potency [6] | Potency [7] | outcome [8] | Potency [9] | Potency [10] | Potency [11] | Potency [12] | outcome [14] | outcome [15] | Potency [20] | outcome [17] | outcome [16] | Potency [18]

CC(C)CCOC(=O)c1ccccc1
inactive: outcome [1] | Potency [2] | Potency [3] | Potency [4] | Potency [5] | Potency [6] | Potency [7] | outcome [8] | Potency [9] | Potency [10] | Potency [12] | Potency [13] | outcome [14] | outcome [15] | Potency [18]

CC(C)=CCC[C@@](C)(O)[C@H]1CC=C(C)CC1
inactive: outcome [1] | Potency [2] | Potency [3] | Potency [4] | Potency [5] | Potency [7] | outcome [8] | Potency [9] | Potency [10] | Potency [11] | Potency [12] | Potency [13] | outcome [14] | outcome [15] | outcome [16]

CN1CCOC(c2ccccc2)c2ccccc2C1 (stereo not given)
inactive: outcome [1] | Potency [2] | Potency [3] | Potency [4] | Potency [5] | Potency [6] | outcome [8] | Potency [9] | Potency [10] | Potency [11] | Potency [12] | Potency [13] | outcome [14] | outcome [15] | outcome [16] | Potency [18]

NC(=O)[C@@H]1CSSCCC(=O)N[C@@H](CCCCN=C(N)N)C(=O)NCC(=O)N[C@@H](CC(=O)O)C(=O)N[C@@H](Cc2c[nH]c3ccccc23)C(=O)N2CCC[C@H]2C(=O)N1 ([Mpa][hArg]GDWPC-NH2; disulfide 1-7)
inactive: outcome [1] | Potency [2] | Potency [3] | Potency [4] | Potency [5] | Potency [7] | outcome [8] | Potency [9] | Potency [10] | Potency [12] | Potency [13] | outcome [14] | outcome [15] | outcome [17] | outcome [16]

c1ccc(-c2nn[nH]n2)cc1
inactive: outcome [1] | Potency [19] | Potency [3] | Potency [4] | Potency [5] | Potency [6] | Potency [7] | outcome [8] | Potency [9] | Potency [10] | Potency [11] | Potency [12] | Potency [13] | outcome [14] | outcome [15] | outcome [17] | Potency [18]

O=Cc1ccccc1Cl
inactive: outcome [1] | Potency [2] | Potency [3] | Potency [5] | Potency [6] | outcome [8] | Potency [9] | Potency [10] | Potency [12] | Potency [13] | outcome [14] | outcome [15] | Potency [18]

O=C(O)CCCCCC(=O)O
inactive: outcome [1] | Potency [2] | Potency [3] | Potency [5] | Potency [6] | outcome [8] | Potency [9] | Potency [10] | Potency [12] | Potency [13] | outcome [14] | outcome [15] | outcome [17] | Potency [18]
active: Potency [4] 22000 nM

CCCCCC(C)O (stereo not given)
inactive: outcome [1] | Potency [2] | Potency [3] | Potency [4] | Potency [5] | Potency [6] | Potency [7] | outcome [8] | Potency [9] | Potency [10] | Potency [11] | Potency [12] | Potency [13] | outcome [14] | outcome [15] | outcome [17] | Potency [18]

CC12CCC(C1)C(C)(C)C2O (stereo not given)
active: Potency [2] 2190 nM | Potency [6] 2190 nM | Potency [13] 1950 nM
inactive: outcome [1] | Potency [3] | Potency [5] | outcome [8] | Potency [10] | Potency [12] | outcome [14] | outcome [15] | outcome [17] | Potency [18]
